The results in this text go back to PubChem BioAssay (NCI).

Several values for one entry are separate records, joined by “and”; a condition that tells them apart may be missing. Equal entries are not always repeated. About 83,000 compounds went through this panel and 20% of them were active in at least one assay; those are over-represented in the sample as a whole.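 Single-dose data. Exposure time 48 hours. Values below 10 considered active.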 More than one record can exist for a structure, and the calls need not agree. Activity calls are given as the source filed them.

This experiment concerns HL-60(TB) leukemia. Description: NCI-60 one-dose screen, 48 h (100 = growth as untreated, 0 = no growth, -100 = all killed). As to conditions: 10 µM unless noted.
Consider `C=CCn1c(C)nc2cc(Nc3nc(Nc4ccc5nc(C)n(CC=C)c5c4)c4ccccc4n3)ccc21`, for which the growth is -52% (active).
To `CCN(CC)CCOc1ccc2c(c1)C(=O)c1cc(OCCN(CC)CC)ccc1-2` belongs 94.2% (inactive) and 36.5% (inactive); to `COc1ncc(F)c(OC)n1`, 95.3% (inactive); to `COC(=O)/C=C/c1cc(O)c2c(c1)C(C(=O)OC)C(c1ccc(O)c(O)c1)O2` (stereo not given), -10.5% (active) and -0.307% (active).
Take `COc1cccc(-c2nc3sccn3c2-c2ccnc(NCCCNS(=O)(=O)c3ccccc3)n2)c1`: the growth was 39.9% (inactive).
As for `CCOC(=O)C(N)Cc1cc(I)c(O)c(I)c1` (stereo not given), the growth was 99.9% (inactive) and 132% (inactive).
For `CCC(C)(O)c1ccc(C)cc1` (stereo not given), the growth is 97.3% (inactive).
Take `CSc1ccc(/C=C2\C=C(CC(=O)NCc3ccc(C(=O)c4ccccc4)cc3)c3cc(F)ccc32)cc1`: the growth is -30.3% (active).
To `COC(=O)[C@]12CC[C@@H](C)[C@H](C)[C@@H]1C1=CC[C@@H]3[C@@]4(C)C(c5cnco5)=C[C@@](C)(CO)C4=CC[C@@]3(C)[C@]1(C)CC2` belongs 21.9% (inactive).
The figure for `COc1ccc2c(c1)O/C(=C/c1ccc(OCC(=O)c3ccccc3)cc1)C2=O` is 88.7% (inactive); for `Cc1n(Cc2ccc3ccccc3n2)cc[n+]1Cc1ccc2ccccc2c1` it is -32.9% (active); for `N#Cc1c(N)nc2c(C#N)c(NC(=O)c3ccccc3)nn2c1-c1ccccc1` it is 93% (inactive).
The figure for `COC(=O)c1ccc(NC(=O)CSc2nc3ccccc3c(=O)n2-c2ccccc2)cc1` is 93.2% (inactive); for `CN1CCN(c2ccc3nc(-c4c(N)c5c(F)cccc5[nH]c4=O)[nH]c3c2)CC1` it is 12.9% (inactive) and 3.6% (active).
For `CC1=C(/C=C/C(C)=C/C=C/C(C)=C/C=N/NC(=S)NC(=S)N/N=C/C=C(C)/C=C/C=C(C)/C=C/C2=C(C)CCCC2(C)C)C(C)(C)CCC1`, the growth was 11.7% (inactive) and -28.1% (active).
For `CCC(=O)Oc1ccc(-c2ccccc2)cc1Br`, the growth was 96.5% (inactive).
Consider `O=C1CSC2=NCCN12`, for which the growth was 106% (inactive) and 86.3% (inactive).
To `Cc1cc(-c2ccccc2)c(C)n1Cc1ccc(Cl)cc1` belongs -27.2% (active); to `Oc1c(Br)cc(Br)c2ccc(Cn3cc(-c4ccccc4C(F)(F)F)nn3)nc12`, 0.588% (active); to `Nc1nc(=S)c2ncn(C3OC(COC(=O)c4ccc(Cl)cc4)C(OC(=O)c4ccc(Cl)cc4)C3OC(=O)c3ccc(Cl)cc3)c2[nH]1` (stereo not given), 93.7% (inactive).
Consider `O=C(Nc1ccc(Br)cc1F)c1cc(F)ccc1O`, for which the growth was -19.7% (active).
Turning to `O=c1c2cc(F)ccc2sc2c(Nc3cccnc3)nc3ccccc3c12`, the growth is 88.5% (inactive).
As to `c1ccc(CNc2c3ccccc3nc3ccccc23)cc1`, the growth was 43.8% (inactive).
For the compound `CCn1nc(-c2ccc(C(=O)OC)cc2)nc2c(=O)n(C)c(=O)nc1-2`, the growth was 132% (inactive).
As to `O=[N+]([O-])c1ccc(N/N=C(/C(=N/Nc2ccc([N+](=O)[O-])cc2)c2ccccc2)c2ccccc2)cc1`, the growth is 117% (inactive).
To `O=[P@@]1(c2ccccc2)O[C@H](COCc2ccccc2)[C@@H](OCc2ccccc2)[C@H](OCc2ccccc2)[C@H]1NCc1ccccc1` belongs -25.1% (active); to `O=c1c(/C=C/c2ccco2)nnc(SCCN2CCOCC2)n1/N=C/c1ccc([N+](=O)[O-])cc1`, 87.9% (inactive).
As to `COc1cc2c(c(OC)c1OC)CCC(c1cccc(C(=O)Nc3ccc(C#N)cc3)c1)O2` (stereo not given), the growth was 15.2% (inactive).
To `Cc1cccc(Cc2cnc(NC(=O)/C=C/c3ccco3)s2)c1` belongs -44.8% (active); to `Cc1sc2nc3[nH]/c(=C\c4ccc(Cl)cc4)c(=O)n3c(=O)c2c1C`, 92.8% (inactive); to `Cn1c2c(Cl)c(Cl)ccc2c2ccn3c(=O)c4ccccc4nc3c21`, 106% (inactive).
As for `C=C1CCC[C@]2(C)CCC[C@H](C)[C@@H](OC(C)=O)[C@@H]3OC(=O)C(=C)[C@@H]3C[C@H]1O2`, the growth is 41.8% (inactive).
For `COc1cc(C(=O)c2ccc3c(c2)OCO3)cc(OC)c1OC`, the growth is 1.04% (active) and 22.6% (inactive).
Take `C=CCn1cc(-c2nc3ccccc3s2)c2cc(-c3ccc4c5c(cccc35)C(=O)N(N)C4=O)ccc21`: the growth was 103% (inactive).
The figure for `Cc1nssc1=S` is 106% (inactive); for `COc1ccc(C(=O)c2nc3ccccc3n2CC(=O)c2ccc(Cl)cc2)cc1` it is -13.2% (active); for `O=C(/C=C/C=C/c1ccccc1)c1ccco1` it is -38.2% (active).
In the case of `O=C(Nc1ccc2ncnc(Nc3ccc(F)c(Cl)c3)c2c1)c1ccccc1`, the growth was 82.2% (inactive).
The figure for `COC(=O)/C(CCC=C(C)C)=C1\[C@@H](OC(C)=O)C[C@@]2(C)[C@H]1C[C@@H](O)[C@H]1[C@@]3(C)CC[C@H](NC(=O)c4cnccn4)[C@@H](C)[C@@H]3CC[C@@]12C` is 99.5% (inactive); for `O=C(CC(c1ccccc1)N1CCOCC1)c1ccccc1` (stereo not given) it is 83.1% (inactive).
